Source: PubChem
USP1 inh = Inhibitors of USP1/UAF1: Primary Screen; Ubiquitin carboxyl-terminal hydrolase 1 (Homo sapiens), O94782; recombinant USP1/UAF1, Ub-Rhodamine cleavage fluorescence; Potency, µM (series often up to 57.1 µM), most hits filed as inhibitors; actives 0.23% (n = 390,000); AID 743255, 2014; further: nearly all actives have a fitted effect of over 60% in size
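Step one: compound is pinned into 1nM USP1/UAF1 in HEPES pH 7.8 buffer with TCEP. Step two: 15 min room-temperature incubation. Step three: Ub-Rho (150nM final) starts cleavage, tracked by fluorescence over six one-minute reads.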
EPAC2 antag = qHTS for Antagonist of cAMP-regulated guanine nucleotide exchange factor 2 (EPAC2): primary screen | Potency, µM (highest dose often 114 µM), most hits filed as inhibitors | Rap guanine nucleotide exchange factor 4 (Homo sapiens), Q8WZA2 | actives 0.18% (n = 360,000) | EPAC2 GEF exchange of Rap1B-BODIPY-GDP, fluorescence; further: nearly all actives have a fitted effect of over 45% in size
EPAC2 agonist = qHTS for Agonist of cAMP-regulated guanine nucleotide exchange factor 4 (EPAC2): primary screen; AID 720711, 2013; Potency, µM (highest dose often 154 µM), hits mostly activators; EPAC2 activation, biochemical qHTS; response scale: 100% = 6.5 mM cAMP response; Rap guanine nucleotide exchange factor 4 (Homo sapiens), Q8WZA2; actives 0.079% (n = 360,000); further: nearly all actives have a fitted effect of over 50% in size
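Compounds were added across a concentration range to EPAC2 (100 nM), RAP1B-BODIPY-GDP (250 nM) and GDP (50 uM). After 5 min at room temperature, fluorescence was recorded at 5-min intervals for 30 min.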
EPAC1 antagonist = qHTS for Antagonist of cAMP-regulated guanine nucleotide exchange factor 3 (EPAC1): primary screen | actives 0.14% (n = 360,000) | AID 720709, 2013 | Rap guanine nucleotide exchange factor 3 (Homo sapiens), O95398 | EPAC1 GEF assay, Rap1b-BODIPY-GDP exchange fluorescence | Potency, µM (titrated, usually from 115 µM), most hits filed as inhibitors; further: nearly all actives have a fitted effect of over 50% in size
EPAC1 agonist = qHTS for Agonist of cAMP-regulated guanine nucleotide exchange factor 3 (EPAC1): primary screen | Potency, µM (highest dose often 154 µM), actives largely listed as activators | EPAC1 agonist qHTS, biochemical assay; response scale: 100% = response to 6.5 mM cAMP | Rap guanine nucleotide exchange factor 3 (Homo sapiens), O95398 | actives 0.073% (n = 360,000); further: nearly all actives have a fitted effect of over 60% in size
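Multi-concentration qHTS readout: loss of Rap1B-bound BODIPY-GDP fluorescence driven by 100 nM EPAC1 with excess GDP (50 uM), monitored kinetically at room temperature; agonist response expressed relative to 6.5 mM cAMP.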
Each line names hits and unclear results; the compound was inactive in the other large screens; ! = not confirmed by another sample. Sampled rows, rich in hits. Any-hit rate of the full collection: about 0.45%. The call rests on the fitted dose curve; in most records, active means well fitted curve in the direction sought with a large enough effect; inconclusive means small, poorly fitted or top-dose-only effect, or another doubt; inactive means no such curve, though single readings can be large; an effect the other way counts as inactive or inconclusive.

CC(=Nc1ccc(C)cc1C)c1sc2ccccc2c1O	USP1 inh 35µM, EPAC2 agonist inconclusive
CCOc1ccc(-n2c(C)cc(C(=O)CCl)c2C)cc1	EPAC2 antag 8.9µM
O=C1C=C(NCc2ccccc2)c2ccccc2C1=O	USP1 inh 2.51µM, EPAC2 antag inconclusive, EPAC1 antagonist inconclusive
CC(=O)c1ccc(N2CCN(c3ncnc4c3nc3n4CCCC3)CC2)cc1	none (no result: EPAC2 antag, EPAC2 agonist, EPAC1 antagonist, EPAC1 agonist)
COC(=O)c1ccc(-n2c(C)cc(C(=O)CCl)c2C)cc1	EPAC2 antag 35µM
CN(c1ccccc1)c1ccc(/C=C(\CCC(=O)O)c2nc3ccccc3s2)cc1[N+](=O)[O-]	EPAC2 antag 79.4µM, EPAC1 antagonist inconclusive
Cn1cnnc1Sc1ccc(/C=C(\CCC(=O)O)c2nc3ccccc3s2)cc1[N+](=O)[O-]	none
Cc1ccc(C)c(Cn2c(=O)n(CCCC(=O)NCc3ccc4c(c3)OCO4)c(=O)c3sccc32)c1	none (no result: EPAC2 antag, EPAC2 agonist, EPAC1 antagonist, EPAC1 agonist)
COc1cc(NC(=O)c2ccnc(N)c2)cc(C(=O)Nc2cccc(C(F)(F)F)c2)c1	EPAC1 antagonist 71µM
Cc1[nH]c2ccc(C(=O)OC(C)C(=O)N(C)c3ccccc3)cc2c1C (configuration not stated)	EPAC1 agonist 28.2µM
COC(=O)CC1Oc2ccc(Cl)cc2-n2cc(-c3ccc(C)cc3)nc21 (configuration not stated)	none (no result: EPAC2 antag, EPAC2 agonist, EPAC1 antagonist, EPAC1 agonist)
C=C(C)Cn1c(C)cc(C)c(S(=O)(=O)c2ccc(C)cc2)c1=O	USP1 inh inconclusive, EPAC2 antag 35µM
O=C(Nc1ccc2nc(SCC(=O)N3CCc4ccccc43)sc2c1)c1ccccc1	none (no result: EPAC2 antag, EPAC2 agonist, EPAC1 antagonist, EPAC1 agonist)
COC1=CC(=O)c2ccccc2C1=O	USP1 inh 13µM
Cc1cc(Nc2cccc(Cl)c2)nc2ccc(NC(=O)COc3ccc(Cl)cc3)cc12	none (no result: EPAC2 antag, EPAC2 agonist, EPAC1 antagonist, EPAC1 agonist)
O=C(NC1CCCCC1)c1ccc2c(c1)N(Cc1ccccc1Cl)C(=O)c1ccccc1S2	none (no result: EPAC2 antag, EPAC2 agonist, EPAC1 antagonist, EPAC1 agonist)
CC1CN(S(=O)(=O)c2cccc(C(=O)Nc3ccccc3N3CCCCC3)c2)CC(C)O1 (configuration not stated)	none
Cn1c(=O)c2sccc2n2c(CCCC(=O)Nc3ccc(Oc4ccccc4)cc3)nnc12	none (no result: EPAC2 antag, EPAC2 agonist, EPAC1 antagonist, EPAC1 agonist)
O=C(CSc1nc(-c2cccs2)nc2cc(=O)[nH]n12)Nc1ccccc1	none (no result: EPAC2 antag, EPAC2 agonist, EPAC1 antagonist, EPAC1 agonist)
CNc1ccc(/C=C(\CCC(=O)O)c2nc3ccccc3s2)cc1[N+](=O)[O-]	EPAC1 antagonist 44.7µM, EPAC1 agonist inconclusive
O=C(Cn1ccc(=O)[nH]c1=O)NCCO	none
CC(=O)Oc1ccc2c(c1)O/C(=C\c1ccncc1)C2=O	USP1 inh 28µM, EPAC2 agonist inconclusive, EPAC1 agonist 89µM
Cc1ccc(C)c(N2CCN(C(=O)c3cc4c(=O)n(Cc5ccccc5)ccc4nc3C)CC2)c1	none (no result: EPAC2 antag, EPAC2 agonist, EPAC1 antagonist, EPAC1 agonist)
NC(=S)N/N=C/c1cccc(O)c1O	none
COc1cc(/C=C2\Oc3cc(O)ccc3C2=O)ccc1O	USP1 inh 28µM
C1=C(c2ccc(-c3ccccc3)cc2)Nc2ncnn2C1c1ccco1 (configuration not stated)	USP1 inh 14µM, EPAC2 agonist 100µM, EPAC1 agonist 89µM
Cc1ccc(S(=O)(=O)NC2=C(N3CCN(Cc4ccccc4)CC3)C(=O)c3ccccc3C2=O)cc1	none
O=C1NNC(c2ccccc2)=N/C1=C\c1ccccc1Cl	USP1 inh 18µM, EPAC2 antag inconclusive, EPAC1 antagonist 40µM
O=c1[nH]c(N2CCOCC2)cc2ccccc12	USP1 inh 10µM
Cc1ccc(-n2nnnc2C(=Cc2ccc(N(C)C)cc2)c2nnnn2-c2ccc(C)cc2)cc1	USP1 inh 22.4µM
